Bioassay records deposited in PubChem BioAssay by National Center for Advancing Translational Sciences (NCATS).
Shiga inhibitor = A qHTS for Small Molecule Inhibitors of Shiga Toxin | Vero cells, Shiga toxin protein synthesis inhibition reporter | AID 2315, 2010 | inhibition, % at 38.7 µM | 290,000 tested, 9.2% active; in the data active = inhibition mostly above about 28%, no sharp cut-off; inactive = mostly below about 43%; note: 0% is about no effect
Marburg entry inh = qHTS for inhibitors of binding or entry into cells for Marburg Virus | Potency, µM (doses to about 37.8 µM), for inactives: at the top dose activity change, negative = inhibition, actives largely listed as inhibitors | 300,000 tested, 1.8% active | Marburg virus pseudotyped entry inhibition, cell reporter | AID 540276, 2011; calls by dose curve; tested in HEK293 cells; note: potency is the fitted concentration of half-maximal effect; % is set by controls: 0 for no effect and ±100 for the full control effect
Lassa entry inh = qHTS for Inhibitors of binding or entry into cells for Lassa Virus; Lassa virus pseudotype entry inhibition, cell reporter; Potency, µM (titrated, usually from 37.9 µM), without a hit: at the top dose activity change, negative = inhibition, actives largely listed as inhibitors; 300,000 tested, 1.2% active; AID 540256, 2011; calls by dose curve; tested in HEK293 cells; note: potency is the fitted concentration of half-maximal effect; % is set by controls: 0 for no effect and ±100 for the full control effect; nearly all actives have a fitted effect of over 50% in size
VACV mCherry inh = qHTS for Stage-Specific Inhibitors of Vaccinia Orthopoxvirus: mCherry Reporter Primary qHTS | 310,000 tested, 0.63% active | Vaccinia virus mCherry reporter infection, fluorescence | Potency, µM (highest dose often 36.5 µM), inactives show top-dose activity change, negative = inhibition, usual class: inhibitors; calls by dose curve; tested in A549 cells; note: potency is the fitted concentration of half-maximal effect; % is set by controls: 0 for no effect and ±100 for the full control effect; nearly all actives have a fitted effect of over 35% in size
Cycloheximide cs = Cycloheximide Counterscreen for Small Molecule Inhibitors of Shiga Toxin; cell reporter, cycloheximide protein synthesis inhibition counterscreen; max response, %; 300,000 tested, 12% active; in the data active = max response mostly above about 13%, no sharp cut-off; inactive = mostly below about 14%; note: read at 38.3 µM for the half of the compounds with a filed dose; 0% is about no effect
VACV Venus inh = qHTS for Stage-Specific Inhibitors of Vaccinia Orthopoxvirus: Venus Reporter Primary qHTS; Vaccinia virus Venus reporter expression, fluorescence; Potency, µM (series often up to 36.5 µM), for the others: top-dose activity change, negative = inhibition, hits mostly inhibitors; 330,000 tested, 0.46% active; AID 720580, 2013; calls by dose curve; tested in A549 cells; note: potency is the fitted concentration of half-maximal effect; % is set by controls: 0 for no effect and ±100 for the full control effect; nearly all actives have a fitted effect of over 30% in size
The depositor's hits bear a star; i = inactive; u = inconclusive; x = no result given; [ ] = remark or other dose. This is one part of a sample in which hits are shown more often than they occur.

SMILES | Shiga inhibitor | Marburg entry inh | Lassa entry inh | VACV mCherry inh | Cycloheximide cs | VACV Venus inh
CCOC(=O)[C@@]1([C@@H](NC(=O)OC)c2cccc(C)c2)CCCC1=O | x | 26%[14.2 µM] | x | x | x | x
CC(C)(C)c1ccc(OCC(=O)Nc2ccncc2)c(Br)c1 | 100* | x | x | x | 31* | x
COc1ccc(-n2c(C)cc(C(=O)CN3C(=O)NC4(CCCc5sccc54)C3=O)c2C)cc1 (stereo unspecified) | -7 | u | -29% | i | 3 | -21%
CCOC(=O)c1ccccc1NC(=O)Cn1cnc2c(oc3ccccc32)c1=O | 56* | 16% | u | x | 30* | x
Clc1ccc(CSc2nc3ccncc3[nH]2)cc1 | 51* | x | x | i | 51* | 3%
CC(C)CC(=O)c1c[nH]c(C(=O)NCCc2ccccn2)c1 | 25 | 1% | -4% | x | 28* | x
CCOc1cc2sc(N3CCC(C(=O)Nc4ccc(C(C)C)cc4)CC3)nc2cc1Br | 120* | u | x | -1% | 56* | -15%
Cc1cc(NCc2ccccn2)n2ncc(-c3ccc(Cl)cc3)c2n1 | 48* | u | -10%[46.1 µM] | -24% | 29* | -21%
CCc1ccc(NC(=O)N(Cc2cn(CC)c3ccccc23)C2CCCCC2)cc1 | x | u | u | -21% | x | -17%
CC(C)[C@H]1c2ccc(F)cc2CC[C@@]1(CCN(C)CCCc1nc2ccccc2[nH]1)OC(=O)C1CC1 | -25 | x | x | u | -10 | u
COc1cc(Cl)c(C)cc1N1C(=O)[C@@H]2C[C@H]1CN2Cc1ccccn1 | x | x | x | -8% | x | -2%
CCn1nc(-c2ccccc2)c(-c2ccccc2)c(C(=O)Nc2ccccc2C(N)=O)c1=O | x | -16%[46.1 µM] | 7%[46.1 µM] | 4% | x | -4%
Cc1cnc(C(=O)Nc2nccs2)cn1 | 108* | 20% | u | x | 64* | -22%
COC(=O)C(C)n1nnc2sc(-c3ccccc3)cc2c1=O (stereo unspecified) | 113* | u | u | 5% | 40* | 4%
Cc1ccc(NC(=O)c2cccnc2)c([N+](=O)[O-])c1 | x | x | x | x | 10 | x
Cc1nc(NC(=O)c2cccs2)ccc1Br | 106* | u | 6.3µM* | -3% | 54* | -8%
CC(C)N1CCC2(CC1)Oc1ccc(Br)cc1C1CC(c3cccnc3)=NN12 (stereo unspecified) | 61* | x | x | x | 26* | x
O=S(=O)(Cc1ccc(Cl)cc1)Nc1ccc(Cl)cn1 | 25* | u | 10% | 3% | 11 | -1%
Cc1cccc(C(=O)OCC(=O)NCc2cccs2)c1 | -5 | 6%[46.1 µM] | 28% | i | 5 | -11%
CCOc1ccc(NC(=O)NCc2ccc3c(c2)CCN3C(C)=O)cc1 | x | x | 0%[46.1 µM] | i | x | -9%
